Holding throughout (experiment): glycan array binding signal (z-score within array); higher = stronger binding
Common to all, as to settings: glycan notation: IUPAC condensed, linker removed

In assay [1] the target is Fuc(a1-2)Gal(b1-4)GlcNAc(b1-3)Gal(b1-4)GlcNAc(b1-3)Gal(b1-4)GlcNAc. Put shortly:
(§1)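 Negative Z-scores can be read as non-binding. The Z-score is calculated within each array and then averaged across arrays of one protein sequence at different concentrations or buffers and across linkers. Arrays, 3228 in all, were curated from the Consortium for Functional Glycomics database and kept only where the protein sequence was available.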

For assay [2], the target named is Fuc(a1-2)[GalNAc(a1-4)]Gal(b1-4)GlcNAc. Put shortly: as §1
Assay [3] concerns the target Fuc(a1-3)[Gal(b1-4)]GlcNAc(b1-4)Gal(b1-4)[Fuc(a1-3)]GlcNAc. In a few lines: as §1
In assay [4] the target is Fuc(a1-3)[Gal3S(b1-4)]Glc6S. Put shortly:
as §1

Assay [5] has as its target Fuc(a1-3)[Gal3S(b1-4)]GlcNAc6S. In a few lines: as §1
For assay [6], the target named is Gal(b1-4)GlcNAc(b1-3)GalNAc. Put shortly: as §1
For assay [7], the target named is Gal3S(b1-3)[Fuc(a1-4)]GlcNAc. Put shortly:
as §1

Assay [8] concerns the target GlcNAc(b1-3)[GlcNAc(b1-6)]GalNAc. Put shortly:
as §1

Another assay has as its target GlcNAc(b1-6)GalNAc. Put shortly:
as §1

Assay [9] concerns the target Man(a1-3)[Man(a1-6)]Man(b1-4)GlcNAc(b1-4)GlcNAc. In a few lines: as §1
The next assay concerns the target Neu5Ac(a2-3)Gal. In a few lines: as §1
In assay [10] the target is Neu5Ac(a2-3)Gal(b1-3)[Fuc(a1-4)]GlcNAc. In a few lines: as §1
Assay [11] addresses Neu5Ac(a2-3)Gal(b1-4)GlcNAc. Put shortly:
as §1

Assay [12] addresses Neu5Ac(a2-3)Gal(b1-4)GlcNAc(b1-3)Gal(b1-4)GlcNAc(b1-3)Gal(b1-4)GlcNAc. In a few lines: as §1
Assay [13] concerns the target Neu5Ac(a2-3)Gal(b1-4)[Fuc(a1-3)]GlcNAc(b1-3)Gal(b1-4)[Fuc(a1-3)]GlcNAc(b1-3)Gal(b1-4)[Fuc(a1-3)]GlcNAc. Put shortly: as §1
Assay [14] addresses Neu5Ac(a2-3)Gal(b1-4)[Fuc(a1-3)]GlcNAc6S. In a few lines:
as §1

Assay [15] addresses Neu5Gc(a2-3)Gal(b1-3)[Fuc(a1-4)]GlcNAc. In a few lines:
as §1

Assay [16] addresses GlcNAc(b1-3)Gal(b1-4)GlcNAc(b1-3)Gal(b1-4)GlcNAc(b1-3)Gal(b1-4)GlcNAc(b1-3)Gal(b1-4)GlcNAc(b1-2)Man(a1-3)[GlcNAc(b1-3)Gal(b1-4)GlcNAc(b1-3)Gal(b1-4)GlcNAc(b1-3)Gal(b1-4)GlcNAc(b1-3)Gal(b1-4)GlcNAc(b1-2)Man(a1-6)]Man(b1-4)GlcNAc(b1-4)GlcNAc. In a few lines: as §1
Assay [17] has as its target GlcNAc(b1-3)Gal(b1-4)GlcNAc(b1-3)Gal(b1-4)GlcNAc(b1-3)Gal(b1-4)GlcNAc(b1-3)Gal(b1-4)GlcNAc(b1-2)Man(a1-3)[GlcNAc(b1-3)Gal(b1-4)GlcNAc(b1-3)Gal(b1-4)GlcNAc(b1-3)Gal(b1-4)GlcNAc(b1-3)Gal(b1-4)GlcNAc(b1-2)Man(a1-6)]Man(b1-4)GlcNAc(b1-4)[Fuc(a1-6)]GlcNAc. Put shortly:
as §1

The next assay addresses GlcNAc(b1-3)GalNAc. Put shortly: as §1
In assay [18] the target is GlcNAc(b1-3)[GlcNAc(b1-4)][GlcNAc(b1-6)]GlcNAc. In a few lines: as §1
A further assay addresses GlcNAc3Prop(b1-4)GlcNAc. In a few lines: as §1
The target in assay [19] is Neu5Ac(a2-3)Gal(b1-3)GalNAc(b1-3)Gal(a1-4)Gal(b1-4)Glc. In a few lines: as §1
For assay [20], the target named is Neu5Ac(a2-3)Gal(b1-3)GalNAc(b1-4)[Neu5Ac(a2-8)Neu5Ac(a2-3)]Gal(b1-4)Glc. In a few lines:
as §1

The target in the next assay is Neu5Ac(a2-3)Gal(b1-4)Glc. In a few lines:
as §1

For assay [21], the target named is Neu5Ac(a2-3)Gal(b1-4)GlcNAc(b1-2)Man(a1-3)[GlcNAc(b1-4)][Neu5Ac(a2-3)Gal(b1-4)GlcNAc(b1-2)Man(a1-6)]Man(b1-4)GlcNAc(b1-4)GlcNAc. In a few lines: as §1
For assay [22], the target named is Neu5Ac(a2-3)Gal(b1-4)GlcNAc(b1-2)[Neu5Ac(a2-3)Gal(b1-4)GlcNAc(b1-6)]Man(a1-6)[Neu5Ac(a2-3)Gal(b1-4)GlcNAc(b1-2)Man(a1-3)][GlcNAc(b1-4)]Man(b1-4)GlcNAc(b1-4)GlcNAc. Put shortly:
as §1

A further assay deals with Neu5Ac(a2-6)Gal(b1-4)Glc. Put shortly: as §1
The target in assay [23] is Neu5Ac(a2-6)Gal(b1-4)GlcNAc(b1-2)Man(a1-3)[Neu5Ac(a2-3)Gal(b1-4)GlcNAc(b1-2)Man(a1-6)]Man(b1-4)GlcNAc(b1-4)GlcNAc. In a few lines: as §1
Assay [24] addresses Neu5Ac(a2-6)Gal(b1-4)GlcNAc(b1-3)Gal(b1-4)GlcNAc(b1-3)Gal(b1-4)GlcNAc(b1-2)Man(a1-3)[Neu5Ac(a2-6)Gal(b1-4)GlcNAc(b1-3)Gal(b1-4)GlcNAc(b1-3)Gal(b1-4)GlcNAc(b1-2)Man(a1-6)]GalNAc. In a few lines: as §1
In assay [25] the target is Neu5Ac(a2-6)GalNAc(b1-4)GlcNAc. Put shortly: as §1
The target in assay [26] is Neu5Gc(a2-8)Neu5Gc(a2-3)Gal(b1-4)GlcNAc(b1-3)Gal(b1-4)GlcNAc. In a few lines:
as §1

About 410 targets per protein were measured; listed, in parts, are those with the strongest signals and a random draw of the rest.

B1: E-Selectin (Mus musculus), Q00690 (protein)
chain: MNASRFLSALVFVLLAGESTAWYYNASSELMTYDEASAYCQRDYTHLVAIQNKEEINYLNSNLKHSPSYYWIGIRKVNNVWIWVGTGKPLTEEAQNWAPGEPNNKQRNEDCVEIYIQRTKDSGMWNDERCNKKKLALCYTASCTNASCSGHGECIETINSYTCKCHPGFLGPNCEQAVTCKPQEHPDYGSLNCSHPFGPFSYNSSCSFGCKRGYLPSSMETTVRCTSSGEWSAPAPACHVVECEALTHPAHGIRKCSSNPGSYPWNTTCTFDCVEGYRRVGAQNLQCTSSGIWDNETPSCKAVTCDAIPQPQNGFVSCSHSTAGELAFKSSCNFTCEQSFTLQGPAQVECSAQGQWTPQIPVCKAVQCEALSAPQQGNMKCLPSASGPFQNGSSCEFSCEEGFELKGSRRLQCGPRGEWDSKKPTCSAVKCDDVPRPQNGVMECAHATTGEFTYKSSCAFQCNEGFSLHGSAQLECTSQGKWTQEVPSCQVVQCPSLDVPGKMNMSCSGTAVFGTVCEFTCPDDWTLNGSAVLTCGATGRWSGMPPTCEAPVSPTRPLVVALSAAGTSLLTSSSLLYLLMRYFRKKAKKFVPASSCQSLQSFENYHVPSYNV
Regarding B1, the “glycan array binding signal (z-score)” value was -0.255 in assay [1]; -0.301 in assay [2]; 0.598 in assay [3]; 5.1 in [4]; 2.52 in [5]; -0.338 in [6]. Also, the “glycan array binding signal (z-score)” value in assay [7] is 4.55; in assay [8], -0.279; with GlcNAc(b1-6)GalNAc, -0.272; in assay [9], -0.288; with Neu5Ac(a2-3)Gal it was -0.277; in [10], 4.47. For the same molecule, the “glycan array binding signal (z-score)” value is -0.333 in [11]; -0.184 in assay [12]; 3.13 in assay [13]; 3.24 in assay [14]; 4.57 in assay [15].

B2: rAAL-2 (Agrocybe aegerita) (protein)
chain: MTSNVITQDLPIPVASRGFADIVGFGLDGVVIGRNAVNLQPFLAVKNFAQNAGGWLTTKHVRLIADTTGTGKGDIVGFGNAGVYVSVNNGKNTFADPPKMVIANFGYDAGGWRVEKHLRYLADIRKIGRADIIGFGEKGVLVSRNNGGLNFGPATLVLKDFGYDAGGWRLDRHLRFLADVTGNGHLDIVGFGDKHVFISRNNGDGTFAPAKSVIDNFCIDAGGWKIGDHPRFVADLTGDGTADIIGCGKAGCWVALNNGGGVFGQVKLVINDFGTDKGWQAAKHPRFIADLTGNGRGDVVGFGNAGVYVALNNGDGTFQSAKLVLKDFGVQQGWTVSKHRRFVVDLTGDGCADIIGFGEKETLVSYNDGKGNFGPVKALTNDFSFSGGKWAPETTVCWMANLDSSRH
Turning to B2, the “glycan array binding signal (z-score)” value is 4.12 in assay [16]; 3.97 in assay [17]; 0.798 with GlcNAc(b1-3)GalNAc; -0.339 in assay [18]; 0.177 in the assay with GlcNAc3Prop(b1-4)GlcNAc; -0.228 in assay [19]. The “glycan array binding signal (z-score)” value was -0.103 in assay [20]; -0.392 in assay [10]; -0.151 in the assay with Neu5Ac(a2-3)Gal(b1-4)Glc; -0.177 in assay [11]; -0.314 in [21]; -0.33 in [22]. Moreover, the “glycan array binding signal (z-score)” value in the assay with Neu5Ac(a2-6)Gal(b1-4)Glc is -0.303; in [23], -0.237; in [24] it was 0.107; in assay [25], -0.288; in assay [26], -0.178.
